A selection: hits, their analogues and other compounds. The true share with any hit is near 3.5%.
FBA Mtb inh: inhibits M. tuberculosis FBA enzyme; 360,000 tested, 2.3% active; inhibition, % at 1 µM; purified M. tuberculosis FBA, fluorescence read-out; P9WQA3;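 further: 0% = vehicle and 100% = reference inhibitor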
GDH-TPI counter-1: GDH-TPI coupled enzyme inhibition counter-screen; inhibition, % at 4.8 µM; AID 588335; 360,000 tested, 1.2% active; GDH-TPI coupled enzyme counterscreen, NADH absorbance; in the data active means inhibition above about 30%;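 further: 0% = DMSO wells and 100% = wells lacking the enzyme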
Mtb UGM inh: Mtb UDP-galactopyranose mutase inhibition | purified UGM, fluorescence polarization probe displacement | AID 504406 | 320,000 tested, 0.06% active | inhibition, % at 10 µM | P9WIQ1; in the data active means inhibition above about 10%, passing the limit was not always enough
Target sequence (P9WIQ1 whole entry, looked up): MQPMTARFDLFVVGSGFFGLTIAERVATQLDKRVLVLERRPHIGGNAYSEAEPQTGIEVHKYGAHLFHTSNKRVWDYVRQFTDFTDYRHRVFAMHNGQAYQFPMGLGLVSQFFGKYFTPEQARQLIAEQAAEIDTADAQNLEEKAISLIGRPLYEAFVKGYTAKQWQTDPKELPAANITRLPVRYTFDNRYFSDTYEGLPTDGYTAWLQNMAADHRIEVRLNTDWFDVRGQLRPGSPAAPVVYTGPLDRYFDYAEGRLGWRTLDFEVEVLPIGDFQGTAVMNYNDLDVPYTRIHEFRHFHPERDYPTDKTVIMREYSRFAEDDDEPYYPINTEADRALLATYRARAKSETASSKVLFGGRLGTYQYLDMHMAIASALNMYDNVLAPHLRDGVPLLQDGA
Rv3671c protease: inhibitors of M. tuberculosis serine protease Rv3671c. P9WHR9. inhibition, % at 5.96 µM. 320,000 tested, 0.048% active; in the data active means inhibition above about 38%;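 further: extracellular domain of Rv3671c used as enzyme; 0% = enzyme with DMSO and 100% = no enzyme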
Mtb FBA inh conf: confirmation of M. tuberculosis fructose-bisphosphate aldolase inhibitors | shares compounds with FBA Mtb inh | purified M. tuberculosis FBA, fluorescence read-out | inhibition, % at 1 µM | 5,600 tested, 78% active | AID 651616;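 further: 0% = vehicle wells and 100% = reference inhibitor wells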
GDH-TPI counter-2: inhibits GDH-TPI coupling enzymes, flagging Mtb FBA hits | shares compounds with FBA Mtb inh | GDH-TPI coupled enzyme counterscreen, fluorescence | inhibition, % at 1 µM | 5,600 tested, 81% active; in the data active means inhibition above about 10%
GDH-TPI dose: inhibits GDH-TPI coupling enzymes in dose response; GDH-TPI coupled enzyme assay, fluorescence, artifact counterscreen; 170 tested, 79% active; AID 652145; shares compounds with FBA Mtb inh; IC50, µM; call rule not given here
An asterisk follows results filed as active. Unless noted, no stated cut-off is given here; in the data, active means inhibition above about 27%; inactive means the rest.

For CCO/C=C1/C(=O)N(c2ccccc2OC)C(=O)c2ccccc21 the results were FBA Mtb inh 35*, GDH-TPI counter-1 2, Mtb UGM inh -1, Rv3671c protease -15, Mtb FBA inh conf 96* and GDH-TPI counter-2 81*.
COCCCn1c(-c2ccco2)nc2ccccc2c1=O was read as FBA Mtb inh 0, GDH-TPI counter-1 11, Mtb UGM inh 0 and Rv3671c protease 0.
For CS(=O)(=O)NN1C(=O)c2ccccc2NC12CCCC2 the results were FBA Mtb inh 35*, GDH-TPI counter-1 7, Mtb UGM inh -1, Rv3671c protease 7, Mtb FBA inh conf 131* and GDH-TPI counter-2 107*.
Screening Cc1noc(NS(=O)(=O)c2ccc(N/C=C\C(=O)c3ccncc3)cc2)c1C returned FBA Mtb inh -2, GDH-TPI counter-1 20, Mtb UGM inh 4 and Rv3671c protease -2.
`Nc1cc(Cl)ccc1C(=O)OCC(=O)N1CCCC1` gave FBA Mtb inh 59*, GDH-TPI counter-1 5, Mtb UGM inh -5, Rv3671c protease 8, Mtb FBA inh conf 93* and GDH-TPI counter-2 84*.
COCC(C)NC(=O)c1ccc2nc(-c3ccccc3)c(-c3ccccc3)nc2c1 (configuration not stated) was read as FBA Mtb inh 42*, GDH-TPI counter-1 18, Mtb UGM inh 0, Rv3671c protease -4, Mtb FBA inh conf 52* and GDH-TPI counter-2 49*.
Screening O=C(COC(=O)c1ccccc1NCCO)NCCc1ccccc1 returned FBA Mtb inh 77*, GDH-TPI counter-1 3, Mtb UGM inh inconclusive, Rv3671c protease 5, Mtb FBA inh conf 47* and GDH-TPI counter-2 38*.
O=C(NCc1ccco1)c1nn2c(C(F)(F)F)cc(-c3cccs3)nc2c1Br was read as FBA Mtb inh -2, GDH-TPI counter-1 1, Mtb UGM inh -1 and Rv3671c protease -9.
CCCCNc1ccccc1C(=O)OCC(=O)Nc1ccc(S(N)(=O)=O)cc1 was read as FBA Mtb inh 48*, GDH-TPI counter-1 -11, Mtb UGM inh -1, Rv3671c protease -36, Mtb FBA inh conf 34* and GDH-TPI counter-2 23*.
Cc1cc(C)c2nc3nc(C)c(C)cc3c(N)c2c1 was read as FBA Mtb inh 29*, GDH-TPI counter-1 -5, Mtb FBA inh conf 76* and GDH-TPI counter-2 48*.
`COc1ccccc1-c1nnc(-c2ccc(C)cc2)o1` gave FBA Mtb inh 15, GDH-TPI counter-1 -5, Mtb UGM inh 0 and Rv3671c protease -2.
`COCCn1c(-c2ccc3ccccc3c2)nc2c1c(=O)[nH]c(=O)n2CC(C)C` gave FBA Mtb inh 73*, GDH-TPI counter-1 -2, Mtb UGM inh -1, Rv3671c protease 5, Mtb FBA inh conf 98* and GDH-TPI counter-2 83*.
COc1ccc(-c2c(C#N)c(N)nc3c2CCCC3)cc1OC was read as FBA Mtb inh 4, GDH-TPI counter-1 19, Mtb UGM inh 2 and Rv3671c protease 3.
Screening O=C(NCCO)c1nc(C(=O)c2ccccc2)c2ccccc2n1 returned FBA Mtb inh 5, GDH-TPI counter-1 -4, Mtb UGM inh -2 and Rv3671c protease 5.
Cc1ccc(C)c(OCCC(=O)NNC(=O)c2cc(C)oc2C)c1 was read as FBA Mtb inh 0, GDH-TPI counter-1 2, Mtb UGM inh -3 and Rv3671c protease -3.
Screening CC(=O)c1ccc(OC(C)C(=O)NCC2(N3CCOCC3)CCCCC2)cc1 (configuration not stated) returned FBA Mtb inh 6, GDH-TPI counter-1 -2, Mtb UGM inh -1 and Rv3671c protease 2.
Screening COc1ccc2cc(C(=O)NCc3ccccc3CN3CCCC3)ccc2c1 returned FBA Mtb inh 33*, GDH-TPI counter-1 9, Mtb UGM inh 3, Rv3671c protease -21, Mtb FBA inh conf 115* and GDH-TPI counter-2 104*.
For CCN(C(=O)COC(=O)c1ccc(Cl)cc1N)C1CCCCC1 the results were FBA Mtb inh 31*, GDH-TPI counter-1 17, Mtb UGM inh -3, Rv3671c protease -3, Mtb FBA inh conf 93* and GDH-TPI counter-2 87*.
Screening CC(C)C(NS(=O)(=O)c1cccs1)C(=O)N1CCC(C(N)=O)CC1 (configuration not stated) returned FBA Mtb inh 5, GDH-TPI counter-1 6, Mtb UGM inh -3 and Rv3671c protease 3.
`O=C(Nc1ccc([N+](=O)[O-])cc1)C1COc2ccccc2O1` (configuration not stated) gave FBA Mtb inh 0, GDH-TPI counter-1 14, Mtb UGM inh 1 and Rv3671c protease -9.
`Cc1c(O)ccc(C(=O)COc2ccccc2F)c1O` gave FBA Mtb inh 2, GDH-TPI counter-1 22, Mtb UGM inh 2 and Rv3671c protease -8.
CC1(C)Oc2ccc3ccc(=O)oc3c2C(N2CCCCC2)C1O (configuration not stated) was read as FBA Mtb inh 6, GDH-TPI counter-1 -3, Mtb UGM inh 0 and Rv3671c protease -9.
For CCCSc1ccc([C@@H]2[C@@H]3C(=O)N(C)C(=O)[C@@H]3[C@]3(C(=O)OC)CCCN23)cc1OC the results were FBA Mtb inh 6, GDH-TPI counter-1 4, Mtb UGM inh 2 and Rv3671c protease -5.
O=c1nc2cccc3c2=c(/c1=C(\O)c1ccccc1)c1ccccc1c3=O was read as FBA Mtb inh 29*, GDH-TPI counter-1 17, Mtb UGM inh 0, Rv3671c protease 5, Mtb FBA inh conf -4 and GDH-TPI counter-2 -6.
For CNS(=O)(=O)c1cc(S(=O)(=O)NC)c2cccc3c2c1NC3=O the results were FBA Mtb inh 31*, GDH-TPI counter-1 23, Mtb UGM inh -2, Rv3671c protease 2, Mtb FBA inh conf 92* and GDH-TPI counter-2 77*.
`CN(c1ccccc1)S(=O)(=O)c1cccc(C(=O)Nc2nn[nH]n2)c1` gave FBA Mtb inh 2, GDH-TPI counter-1 -5, Mtb UGM inh -1 and Rv3671c protease -4.
COc1ccccc1NC(=O)CN(c1ccccc1)S(=O)(=O)c1ccccc1 was read as FBA Mtb inh 8, GDH-TPI counter-1 15, Mtb UGM inh -1 and Rv3671c protease -2.
COC(=O)N(C)c1nc2ccccc2s1 was read as FBA Mtb inh 0, GDH-TPI counter-1 11, Mtb UGM inh 4 and Rv3671c protease 4.
COc1ccc(CCNc2oc(-c3ccco3)nc2C#N)cc1 was read as FBA Mtb inh 54*, GDH-TPI counter-1 9, Mtb UGM inh 1, Rv3671c protease -7, Mtb FBA inh conf 145* and GDH-TPI counter-2 133*.
